The text below walks through data of PubChem BioAssay.

The structures appear in SMILES notation. Active and inactive are the calls of the source.

A short description of this assay: plasmodial surface anion channel blockers, osmotic lysis – cell-based, P. falciparum Indochina, OD700, 18 h, primary screen (AID 1157). The settings on record: P. falciparum Indochina infected erythrocytes, osmotic lysis OD700, 18 h; higher = more signal, called active from +8 up or from −8 down.
In the case of `COC(=O)CC=C[C@@H](C)[C@@H](C=NOC(C)CN1CCCCc2nc(C)c(C)cc21)OC` (stereo partly specified), the z-score is 0.441 (inactive).

As for `CCOC(=O)[C@H](CC(C)C)NC(=O)CCC1CC(OC(=O)NCc2ccc3c(c2)OCO3)CC2(CCCC(COC(=O)NCCc3ccc(Cl)cc3)O2)O1` (stereo partly specified), the z-score was -0.144 (inactive).

Consider `CC(CCN1CCc2nc(-c3ccccc3)c(-c3ccccc3)cc2C1)=NO[C@H](C)c1cn([C@H](CO)Cc2ccccc2)nn1`, for which the z-score was 0.293 (inactive).

As to `CC(CCC(=O)OC[C@H]1O[C@H](C#Cc2ccccc2)C=C[C@@H]1Oc1ccc(C)cc1)=NO[C@H](C)c1cn([C@@H]2COC[C@H]2O)nn1`, the z-score was -0.643 (inactive).

`CC(CCN1CCc2nc(-c3ccccc3)c(-c3ccccc3)cc2C1)=NOC(C)CN1CCCc2nc(C)c(C)cc21` (stereo unspecified): the z-score is 0.268 (inactive).

On to `CCC1=NOC(CCC2CC(OC(=O)NCc3cccc4c3OCO4)CC3(CCCC(COC(=O)NCCc4ccc(Cl)cc4)O3)O2)C1` (stereo unspecified), for which the z-score was -0.268 (inactive).

As to `CCOC(=O)CCN1C(=O)[C@H]2[C@@H]3C(=CC[C@H]2C1=O)C(=O)[C@H]1O[C@H]1[C@H]3O`, the z-score is 0.254 (inactive).

Take `CON=C(C)CCC(=O)OC[C@H]1O[C@H](C#Cc2ccccc2)C=C[C@@H]1Oc1ccc(C)cc1`: the z-score was 0.073 (inactive).

Consider `Cc1cc2c(nc1C)CCCCN2CC(O)CN1CCCc2nc(-c3ccc(Br)cc3)ccc21` (stereo unspecified), for which the z-score was 0.148 (inactive).

For `COC(=O)[C@H](C)NC(=O)CCC1CC(OC(=O)NCc2cccc3ccccc23)CC2(CCCC(COC(=O)NCCc3ccccc3OC)O2)O1` (stereo partly specified), the z-score is 0.494 (inactive).

On to `CC#CCOCCC=C1c2ccccc2[C@@H](OC)[C@@H]1C`, for which the z-score was 0.0739 (inactive).

Consider `CCO[C@H](c1cc(OC)cc([N+](=O)[O-])c1OC)[C@H](C)[C@@H](OC)[C@H](C)C=CCC(=O)OC`, for which the z-score was 0.318 (inactive).

For `O=C1[C@H]2[C@H]3[C@H](O)[C@H](O)CC(=NOC[C@@H](O)COCc4ccco4)[C@@H]3CC[C@H]2C(=O)N1c1cccc(Oc2ccccc2)c1`, the z-score was 0.157 (inactive).

As to `COC(=O)[C@@H]1CC[C@H](C)[C@@H](c2ccc(Br)cc2)N1C[C@@H](O)CN=[N+]=[N-]`, the z-score is -0.956 (inactive).

With `CCOC(=O)[C@H](Cc1ccccc1)NC(=O)CCC1CC(OC(=O)NCc2cccc3ccccc23)CC2(CCCC(COC(=O)NCC3CCCCC3)O2)O1` (stereo partly specified), the z-score is -0.611 (inactive).

As to `C#CCCCON=C1[C@H]2CCn3c(=O)n([C@@H](CC)c4ccccc4)c(=O)n3[C@H]2[C@H](O)[C@@H]2O[C@H]12`, the z-score was 0.0103 (inactive).

As for `C[C@@H]1C=CCC(=O)OC[C@H](C)C(=O)N[C@@H](Cc2ccccc2)C(=O)OC1`, the z-score is -1.2 (inactive).

As to `Cc1ccc2[nH]c3nc(CCCn4ccnc4-c4ccccc4)nnc3c2c1`, the z-score is 0.322 (inactive).

As to `CC(CCN1CCc2nc(-c3ccccc3)c(-c3ccccc3)cc2C1)=NO[C@@H](C)c1cc(-c2c(C)cc(C)cc2C)no1`, the z-score was -1.37 (inactive).

Regarding `O=C1[C@H]2CCn3c(=O)n(Cc4cc5c(cc4Cl)OCO5)c(=O)n3[C@H]2[C@H](O)[C@@H]2O[C@H]12`, the z-score is -0.212 (inactive).

Turning to `CCCNC(=O)OC[C@H]1O[C@H](CCON=C[C@@H](NS(=O)(=O)c2ccc(C)cc2)[C@H](C)C=CCC(=O)OC)C=C[C@@H]1Oc1ccc(OC)cc1`, the z-score is 0.441 (inactive).

On to `CCN1C(=O)[C@H]2[C@H]3[C@H](O)[C@H](O)CC(=NOCC[C@@H]4C=C[C@H](OC(C)=O)[C@@H](COC(C)=O)O4)[C@@H]3CC[C@H]2C1=O`, for which the z-score is 0.44 (inactive).

For the compound `COc1ccc(O[C@H]2C=C[C@@H](c3ccccc3)O[C@@H]2COC(=O)CCC(C)=NOC[C@@H](O)COCc2ccco2)cc1`, the z-score is -2.06 (inactive).

Consider `CC(C)[C@@H](OCc1ccccc1)[C@H](C)C=NOC[C@@H](O)[C@H]1O[C@@H]2OC(C)(C)O[C@@H]2[C@H]1O`, for which the z-score is 0.124 (inactive).

For the compound `O=C1C2=CC[C@H]3C(=O)N(Cc4ccccc4)C(=O)[C@H]3[C@H]2[C@H](O)[C@@H]2O[C@H]12`, the z-score is 0.157 (inactive).

Regarding `COC(=O)[C@H](C)NC(=O)CCC1CC(OC(=O)NCc2ccc3c(c2)OCO3)CC2(CCCC(COC(=O)NCc3ccccc3)O2)O1` (stereo partly specified), the z-score was 0.272 (inactive).

For the compound `CC(C)CON=C1C[C@@H](O)[C@@H](O)[C@@H]2[C@@H]3C(=O)N(Cc4ccccc4)C(=O)[C@@H]3CC[C@H]12`, the z-score was -1.6 (inactive).

With `O=C1[C@H]2[C@H]3[C@H](O)[C@H](O)CC(=NO[C@@H]4O[C@H](CO)[C@@H](O)[C@H](O)[C@H]4O)[C@H]3CC[C@H]2C(=O)N1c1ccc(F)cc1F`, the z-score was 0.159 (inactive).

Turning to `CC(=O)OC[C@H]1O[C@@H](ON=C2[C@H]3CCn4c(=O)n(-c5ccccc5)c(=O)n4[C@H]3[C@H](O)[C@@H]3O[C@H]23)[C@H](OC(C)=O)[C@@H](OC(C)=O)[C@@H]1OC(C)=O`, the z-score is 0.465 (inactive).

Consider `C#CCCCON=C1C[C@@H](O)[C@@H](O)[C@@H]2[C@@H]3C(=O)N([C@@H](C)c4ccccc4)C(=O)[C@@H]3CC[C@@H]12`, for which the z-score was -0.139 (inactive).

Regarding `O=C1[C@H]2[C@H]3[C@H](O)[C@H](O)CC(=NOC[C@@H](O)COCc4ccco4)[C@@H]3CC[C@H]2C(=O)N1C1CCCCC1`, the z-score is 0.329 (inactive).

Regarding `C[C@]12CCC3c4ccc(OCC5CO5)cc4CCC3C1CC[C@@H]2O` (stereo partly specified), the z-score is 0.663 (inactive).

`CCOC(=O)CCN1C(=O)[C@H]2[C@H]3[C@H](O)[C@H](O)CC(=NO[C@@H]4O[C@H](CO)[C@@H](O)[C@H](O)[C@H]4O)[C@H]3CC[C@H]2C1=O`: the z-score is -0.0643 (inactive).

In the case of `C=CCOCC1CN2[C@@H](CC[C@@H](C)[C@@H]2c2ccc(Br)cc2)C(=O)O1` (stereo partly specified), the z-score is 0.247 (inactive).

For `CO[C@H]1COC(=O)[C@H](C)COC(=O)[C@@H](OCc2ccccc2)C=C[C@@H]1C`, the z-score is 0.0584 (inactive).

As for `CC(C)=NOC(C)CN1CCCc2nc(C)c(C)cc21` (stereo unspecified), the z-score is 0.539 (inactive).
